Screening results (PubChem BioAssay)
TRPV1 PAM: HTS Assay for Compounds that Act as Potentiators of the Vanilloid Receptor 1; Transient receptor potential cation channel subfamily V member 1 (Homo sapiens), Q8NER1; TRPV1-expressing cells, Fluo-8 calcium influx, capsaicin EC20 potentiation; potentiation, % at 8.33 µM; 320,000 tested, 0.02% active; AID 540277, 2011; in the data active = potentiation above about 80%; inconclusive = between about 30% and that limit
Target sequence (Q8NER1 whole entry, looked up): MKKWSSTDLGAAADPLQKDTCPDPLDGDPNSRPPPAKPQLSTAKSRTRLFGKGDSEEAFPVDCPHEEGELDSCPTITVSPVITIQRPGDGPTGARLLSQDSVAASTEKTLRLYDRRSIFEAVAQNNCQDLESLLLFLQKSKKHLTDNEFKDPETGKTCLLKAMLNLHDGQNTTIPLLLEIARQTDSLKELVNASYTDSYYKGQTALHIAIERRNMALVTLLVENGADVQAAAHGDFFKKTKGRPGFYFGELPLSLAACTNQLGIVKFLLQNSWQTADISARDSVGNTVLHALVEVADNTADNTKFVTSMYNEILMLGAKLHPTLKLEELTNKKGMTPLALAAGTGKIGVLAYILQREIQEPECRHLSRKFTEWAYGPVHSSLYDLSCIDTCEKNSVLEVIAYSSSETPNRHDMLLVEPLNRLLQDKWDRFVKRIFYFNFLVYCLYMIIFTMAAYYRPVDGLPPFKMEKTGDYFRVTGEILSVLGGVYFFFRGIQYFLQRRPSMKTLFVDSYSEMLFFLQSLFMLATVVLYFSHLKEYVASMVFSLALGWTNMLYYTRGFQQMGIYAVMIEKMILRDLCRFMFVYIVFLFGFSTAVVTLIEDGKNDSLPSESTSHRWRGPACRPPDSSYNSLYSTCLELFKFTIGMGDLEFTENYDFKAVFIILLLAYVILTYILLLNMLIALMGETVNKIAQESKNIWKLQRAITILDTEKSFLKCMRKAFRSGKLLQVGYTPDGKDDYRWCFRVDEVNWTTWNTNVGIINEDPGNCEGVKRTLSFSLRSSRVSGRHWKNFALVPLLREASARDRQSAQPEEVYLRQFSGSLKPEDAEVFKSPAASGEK
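Cells expressing TRPV1 were dye-loaded with Fluo-8 and read kinetically: 10 s baseline, 3 min after compound (agonist portion), then 2 min after EC20 capsaicin (allosteric enhancer portion). Calcium-bound dye fluorescence at 480/520 nm.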
D1 agonist: Allosteric Agonists of the Human D1 Dopamine Receptor: qHTS; HEK293 T-REx D1 cells, calcium flux, agonist mode; activation, % at 2 µM; AID 504660, 2011; 360,000 tested, 1% active; D(1A) dopamine receptor (Homo sapiens), P21728; in the data active = activation above about 30%
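Agonism was scored from calcium flux recorded over 180 s (1 read/s) after pintool compound addition, following a 10-cycle baseline. Cells were inducible force-coupled HEK293 TREx D1, plated overnight at 30 C and loaded with no-wash calcium dye.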
TRPV1 agonist: HTS Assay for Compounds that Act as Agonists of the Vanilloid Receptor 1. TRPV1-expressing cells, Fluo-8 calcium influx, agonist mode. activation, % at 8.33 µM. 320,000 tested, 0.19% active; in the data active = activation above about 80%; inconclusive = between about 30% and that limit
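Fluo-8 calcium influx in TRPV1-expressing cells, kinetic read (ex 480/em 520 nm). Compound added and read 3 min for agonist activity, followed by capsaicin at EC20 final and 2 min further read for enhancement.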
D1 potentiator: Potentiators of Human D1 Dopamine Receptor: qHTS; D(1A) dopamine receptor (Homo sapiens), P21728; HEK293 TREx D1 cells, calcium flux, dopamine EC20 potentiation; potentiation, % at 10 µM; 360,000 tested, 0.036% active; AID 504651, 2011; in the data active = potentiation above about 30%
D1 antagonist: Antagonist of Human D 1 Dopamine Receptor: qHTS. HEK293 TREx D1 cells, calcium flux, dopamine EC80; active compounds read low. activity change, negative = inhibition, % at 10 µM. 360,000 tested, 3.2% active; in the data active = activity change below about -30%
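Inducible Hek293 Trex D1 cells (tetracycline, overnight, 30 C). Calcium dye 30–90 min RT. Antagonist mode: EC80 dopamine added after 180 s compound read.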
Of the large screens only hits and unclear results are named; the others gave an inactive call; ! = not active in a repeat. A selection: hits, their analogues and other compounds. The true share with any hit is near 4.2%.

CCC(=O)N1CCC2(CC1)Oc1ccc(F)cc1C(=O)C21CC(c2cccnc2)=NO1 (stereo not given)	none
CCCc1nc2ccccc2c(C(=O)OCC(=O)Nc2cccc(S(=O)(=O)N3CCOCC3)c2)c1CC	D1 antagonist -34
COc1cccc2cc(C(=O)NCc3ccccc3)c(=N)oc12	none
COc1ccc(OC)c(S(=O)(=O)NCc2ccc3c(c2)CCN3C(=O)c2cccc(C)c2)c1	none (no result: TRPV1 PAM, TRPV1 agonist)
O=C(c1ccc(COc2ccccc2Cl)o1)N1CCCC1	none
Cc1ccc(S[C@@H](CCN2CC[C@H](O)CCC2=O)c2ccccc2)cc1	TRPV1 agonist inconclusive, D1 antagonist -31
COc1cc(-c2noc(-c3ccc(NC4CCCC4)c([N+](=O)[O-])c3)n2)cc(OC)c1OC	D1 antagonist -30.3 (no result: TRPV1 PAM, TRPV1 agonist)
COc1ccc(CCNC(=O)C(=O)NN=C2CCCCCCC2)cc1OC	D1 antagonist -74
CC(Sc1nc2c([nH]c3ccccc32)c(=O)n1-c1ccccc1)c1ccccc1 (stereo not given)	none (no result: TRPV1 PAM, TRPV1 agonist)
CCc1ccccc1NS(=O)(=O)c1ccc2c(c1)CC(=O)N2	none (no result: TRPV1 PAM, TRPV1 agonist)
CCOc1ccc(C(=O)NCc2cccs2)cc1	none
Oc1c(C(c2ccccc2)N2CCN(Cc3ccccc3)CC2)sc2nc(-c3ccco3)nn12 (stereo not given)	none (no result: TRPV1 PAM, TRPV1 agonist, D1 antagonist)
Cc1ccc(CC(=O)N(Cc2nc(-c3ccc(C)cc3)no2)C(C)C)cc1	none (no result: TRPV1 PAM, TRPV1 agonist)
Cc1ccccc1Cn1nnc(C(=O)Nc2ccc3c(c2)OCCO3)c1N	none
C=CCn1c(O)c(N=Nc2ccccc2O)c2ccccc21	D1 agonist 41
Cc1cc2c(s1)c1cnn(Cc3cccc(C(F)(F)F)c3F)c(=O)c1n2C	none (no result: TRPV1 PAM, TRPV1 agonist)
C=CCc1cc(Cl)ccc1OCCNCCN1CCOCC1	D1 antagonist -87
COc1ccc(OC)c(S(=O)(=O)N2CC=C(c3c(C)n(CC(=O)N4CCCC4)c4ccccc34)CC2)c1	none (no result: TRPV1 PAM, TRPV1 agonist)
CC(C)C(=O)NC(=S)Nc1ccc(S(=O)(=O)N2CCN(C)CC2)cc1	none
COc1ccc(N(C(=O)c2ccco2)S(=O)(=O)c2cc(OC)ccc2OC)cc1	D1 antagonist -35
Cc1nc2cccnc2n1C1CCN(S(=O)(=O)N(C)C)CC1	D1 antagonist -37 (no result: TRPV1 PAM, TRPV1 agonist)
CC(C)(C)OC(=O)N1CCC(c2c(C(=O)NCCN3CCOCC3)cnn2-c2ccccc2)CC1	none (no result: TRPV1 PAM, TRPV1 agonist)
COc1cc(OC)c(NC(=O)N2CCN3CCCCC3C2)cc1Cl (stereo not given)	none (no result: TRPV1 PAM, TRPV1 agonist)
O=C(COc1ccccc1Cl)NCC1(N2CCOCC2)CCCCC1	none (no result: TRPV1 PAM, TRPV1 agonist)
Cc1nc2ccc(S(=O)(=O)CCC(=O)Nc3ccc(C(C)C)cc3)cc2s1	D1 antagonist -57 (no result: TRPV1 PAM, TRPV1 agonist)
COC(=O)c1cc(=O)n(Cc2ccco2)c(=Nc2ccc(F)cc2)s1	D1 antagonist -35
CN1C(=O)C(C)(C)c2cc(S(=O)(=O)N3CCN(c4ccccc4)CC3)ccc21	D1 antagonist -40
O=C(NCCc1ccccc1)c1ccccc1F	TRPV1 agonist inconclusive, D1 antagonist -36
CCC(C)NC(=O)c1cc(Sc2cccc(Cl)c2)nc2ccccc12 (stereo not given)	D1 antagonist -61 (no result: TRPV1 PAM, TRPV1 agonist)
COc1ccc(C2=NOC(CN3C(=O)c4ccccc4S3(=O)=O)C2)cc1 (stereo not given)	none
c1ccc(N2CCN(c3cnccn3)CC2)nc1	D1 antagonist -41
COC(=O)c1sccc1S(=O)(=O)N(CC(=O)NCc1ccc(F)cc1)c1ccccc1	none (no result: TRPV1 PAM, TRPV1 agonist)
O=C(Nc1ccc2c(c1)oc1ccccc12)c1cccnc1	D1 antagonist -55
COc1cc(OC)c(OC)cc1/C=C/c1nc2cc3ccccc3cc2c(=O)n1-c1ccc(F)cc1F	D1 agonist 42 (no result: TRPV1 PAM, TRPV1 agonist)
CCCCn1nc2cc(C(=O)NCCc3cccs3)ccc2c1OCC	D1 antagonist -67
Cc1cc(=O)n2c(C(=O)Nc3ccc(Br)cc3)c(C(=O)Nc3ccccc3)sc2n1	none (no result: TRPV1 PAM, TRPV1 agonist)
CCNC(=O)c1cnc2sc(N3CCC(C)CC3)nn2c1=O	none (no result: TRPV1 PAM, TRPV1 agonist)
O=C(NCCc1csc(-c2ccccc2)n1)c1ccco1	D1 antagonist -30
CCOc1ccc(CCNC(=O)c2ccc(Cn3c(=O)c4cccn4c4cccnc43)cc2)cc1	none (no result: TRPV1 PAM, TRPV1 agonist)
CCOc1ccc(-c2cc(C(=O)NCCc3ccc(C)cc3)c3ccccc3n2)cc1	none (no result: TRPV1 PAM, TRPV1 agonist)
N#C/C(=C(O)\C=C\c1ccccc1)c1nc2ccccc2[nH]1	D1 antagonist -31
O=C(NCc1ccco1)C1CCN(C(=O)N2CCOc3ccccc32)CC1	none (no result: TRPV1 PAM, TRPV1 agonist)
CC(C)(C)c1ccc(C(=O)N2CCN(S(=O)(=O)c3ccc(Br)s3)CC2)cc1	TRPV1 agonist inconclusive, D1 antagonist -32
COC(=O)c1ccc(/C=C/C(=O)c2ccc(OC)cc2)cc1	D1 antagonist -38
Cc1cc(/C=C(\C#N)C(=O)OCC(=O)NC(=O)NC(C)(C)C)c(C)n1CCC(C)C	D1 antagonist -51
COCCCNC(=O)CC(c1cc(OC)c(OC)c(OC)c1)N1Cc2ccccc2C1=O (stereo not given)	none (no result: TRPV1 PAM, TRPV1 agonist)
C/C(=N\NC(N)=S)c1ccc(Cl)s1	none
COc1ccc(NC(=O)CCC(=O)OCc2ccc([N+](=O)[O-])cc2)cc1	D1 antagonist -31
CCOc1ccc(NC2CCCCC2NS(=O)(=O)c2ccccc2)cc1 (stereo not given)	D1 antagonist -35
Cc1ccc(-n2cc(CNCCCn3cccn3)c(-c3cccc(C)c3)n2)cc1	D1 agonist 44, D1 antagonist -41
Cc1ccc(C(=O)NCCSc2ccc(Cl)cc2)cc1S(=O)(=O)Nc1ccccc1	TRPV1 PAM inconclusive
CCc1ccc(-n2c(=O)c3sc4ccccc4c3n(CC(=O)NC3CCCCC3)c2=O)cc1	none (no result: TRPV1 PAM, TRPV1 agonist)
O=C(Oc1coc(CSc2ncccn2)cc1=O)c1ccco1	D1 antagonist -32.6
CN(C)CCNC(=O)C(=O)Nc1ccc2c(c1)N(S(=O)(=O)c1cccs1)CCC2	D1 agonist 56
COc1ccc(-c2csc(NC(=O)c3ccccc3NS(=O)(=O)c3ccc(F)c(F)c3)n2)cc1	TRPV1 PAM inconclusive, D1 antagonist -49
CCOC(=O)c1c(-c2ccc(OC)cc2)csc1/N=C/N(C)C	none
CN1CCN(Cc2c(O)ccc3cc(-c4ccccc4)c(=O)oc23)CC1	none (no result: TRPV1 PAM, TRPV1 agonist)
Cc1cc(C)n(S(=O)(=O)c2cc(C)c(C)cc2C)n1	D1 antagonist -31.0
CCC(=O)N1c2ccccc2CC1C(=O)NCCCN1CCN(c2ccccc2)CC1 (stereo not given)	none (no result: TRPV1 PAM, TRPV1 agonist)
